This is an account of results in PubChem BioAssay (NCI).

The panel holds about 83,000 compounds, 20% with a hit somewhere; the sample as a whole holds those more often.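 48-hour exposure, single concentration, 96-well plates; percent growth endpoint where 0 means no net growth. Active: below 10.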 Activity calls are given as the source filed them.

For the experiment, the system named is NCI-H226 lung. The experiment can be described thus: NCI-60 one-dose screen, 48 h (100 = growth as untreated, 0 = no growth, -100 = all killed). The conditions noted are these: 10 µM unless noted. The protocol:
Growth inhibition of the NCI-H226 human Non-Small Cell Lung tumor cell line is measured as a screen for anti-cancer activity. Cells are grown in 96 well plates and exposed to the test compound for 48 hours. Compounds are tested at a single concentration, which is 10^-5 M for most compounds. The reported endpoint is percent growth (GI% or GIPRCNT), where numbers from 0 - 100% represent growth inhibition, and numbers from -100% - 0 represent cell death. For example, a value of 40 represents 60% growth inhibition. A value of 0 means no net growth occurred over the course of the experiment. A value of -40 indicates 40% of cells at the beginning of the experiment died by the end of the experiment. A value of -100 means all cells are dead at the end of the experiment.
NCI-60 Human Tumor Cell Lines Screen was performed using the standard one-dose NCI protocol, which is described in more detail at https://dtp.cancer.gov/discovery_development/nci-60/default.htm.
Compounds with GIPRCNT values below 10 were considered active. Activity score was based on GIPRCNT using the following formula: […]
Score is 0 for GIPRCNT values of 100 or above, 50 for GIPRCNT values of 0, and 100 for GIPRCNT values of -100.
As to `CCN1C(=O)C(=C/C=C/c2ccccc2)C(=O)N(CC)C1=O`, the growth is 94.5% (inactive).

`CCn1cnc2c(Nc3cccc(Cl)c3)nc(N[C@@H]3CCCC[C@@H]3N)nc21`: the growth is 10.6% (inactive).

For `C[C@@H]1C[C@@]2(C)[C@@H](CC[C@@H]3[C@@H]2CC[C@]2(C)C(=O)CC[C@@H]32)CC1=O`, the growth is 102% (inactive).

Regarding `C/C(=C\c1ccn(-c2ccc(N)cc2C(F)(F)F)n1)[C@@H]1C[C@@H]2O[C@]2(C)CCC[C@H](C)[C@H](O)[C@@H](C)C(=O)C(C)(C)[C@@H](O)CC(=O)O1`, the growth was 59.4% (inactive).

`CC1=C2[C@@H](CC1)[C@]1(C)O[C@@](C(C)C)(C[C@H]1O)[C@H]2OC(=O)C1CC1c1ccccc1` (stereo not given in full): the growth is 75.6% (inactive).

In the case of `COc1cc(C=C2c3ccccc3C(=O)c3ccccc32)ccc1OCCCCOc1cc2c(cc1OC)C(=O)N1CCCC1C=N2` (stereo not given), the growth is -66.4% (active).

For `Clc1ccc(CSC(Cn2ccnc2)c2ccc(Cl)cc2Cl)cc1` (stereo not given), the growth was 52.2% (inactive).

With `COc1cc(/C=N/C2=C(C#N)C(c3ccco3)c3c(c4cc(C)ccc4oc3=O)O2)cc(OC)c1OC` (stereo not given), the growth is 86.3% (inactive).

Take `Clc1cc(N2CC2)nc(N2CC2)n1`: the growth is 81.4% (inactive).

With `CC1=C(O)[C@@](C)(CCCCC[C@H](C)CCCCc2ccc(O)cc2)OOC1=O`, the growth was 107% (inactive).

Regarding `CC12CCC3C(C=CC4=C(N)C(=O)CCC43C)C1CCC2=O` (stereo not given), the growth was 96.3% (inactive).

Turning to `COc1ccc(/C=C\c2cc(OC)c(OC)c(OC)c2)cc1NC(=O)/C=C/c1ccc(OC)c(OC)c1`, the growth is 35.9% (inactive).

In the case of `CC(=O)[O][Hg][c]1c(N)c(C)cc(C)c1F`, the growth is 90.2% (inactive).

Turning to `COc1cc([C@@H]2c3cc4c(cc3[C@H](OC(C)=O)[C@H]3COC(=O)[C@@H]23)OCO4)cc(OC)c1OC`, the growth was 33.2% (inactive).

Consider `CC1(C)CN1P(=O)(N1CC1(C)C)N1CC1(C)C` (stereo not given), for which the growth is 109% (inactive).

On to `COC(=O)[C@@H](C)C[C@H](Cc1cn(C)c2ccccc12)NC(=O)c1csc([C@@H](C[C@H](C(C)C)N(C)C(=O)[C@@H](NC(=O)[C@H]2CCCCN2C)C(C)C)OC(C)=O)n1`, for which the growth is 18% (inactive).

As to `CCOP(=O)(Cc1ccc(C#N)cc1)OCC`, the growth was 108% (inactive).

`COc1ccc(S(=O)(=O)Nc2c(/C=C\c3cc(OC)c(OC)c(OC)c3)ccc(OC)c2O)cc1OC`: the growth was 29% (inactive).

Turning to `COc1cc2c(cc1OCCCn1c(-c3ccccn3)nc3ccccc31)N=C[C@@H]1CCCN1C2=O`, the growth was -62% (active).

With `CCCCCCCCOC(=O)CCN1CC1`, the growth was 93.5% (inactive).

For `Clc1cccc(N2COOC3(OOC2)C2CC4CC(C2)CC3C4)c1`, the growth is 96.2% (inactive).

As to `COC[C@@H]1C[C@@]2(C)[C@@H](CC[C@@H]3[C@@H]2CC[C@@]2(C)[C@H]3CC[C@]2(C)O)CC1=O`, the growth was 106% (inactive).

As to `Cc1cc(C)c(CBr)c(C)c1`, the growth is 92.8% (inactive).

On to `C[S+]1C=Cc2ccccc2C1c1ccc(Cl)cc1` (stereo not given), for which the growth is 85.1% (inactive).

As to `CN1C(=O)C23CC4(C56CC78SSC(CO)(C(=O)N7C5Nc5ccccc56)N(C)C8=O)c5ccccc5NC4N2C(=O)C1(CO)SS3` (stereo not given), the growth is -100% (active).

With `CN(C)CCCOc1ccc2c(c1)c(C(=O)C(=O)NCCO)cn2Cc1ccccc1`, the growth was 103% (inactive).

`CNC12C3C4C1C1C2C3C41C(=O)N[C@H](C(=O)N(C)[C@H](C[C@@H](OC(C)=O)c1nc(C(=O)N[C@@H](Cc2ccccc2)C[C@H](C)C(=O)OC)cs1)C(C)C)C1CC1` (stereo not given in full): the growth was 11.2% (inactive).

Take `CC12CCC3C(CCC4Cc5[nH]c6ccccc6c5CC43C)C1CCC2O` (stereo not given): the growth was 41.3% (inactive).

As for `CN(CCCCN(C)CCOS(C)(=O)=O)CCOS(C)(=O)=O`, the growth is 75% (inactive).

`CCC1CN1CCCCN1CC1CC` (stereo not given): the growth was 98.3% (inactive).

For `COc1ccc(C/C(C)=C(\c2ccc(OCCN3CCOCC3)cc2)c2ccc(OC(=O)Cc3ccccc3)cc2)cc1`, the growth is -26.6% (active).

As to `CCOC(=S)S[C@H]1C[C@@H]2[C@H](CC[C@]3(C)C(=O)CC[C@@H]23)[C@@]2(C)CCC(=O)C=C12`, the growth was 106% (inactive).

Consider `C/C(=C\c1ccn(-c2ccccc2N)n1)[C@@H]1C[C@@H]2O[C@]2(C)CCC[C@H](C)[C@H](O)[C@@H](C)C(=O)C(C)(C)[C@@H](O)CC(=O)O1`, for which the growth was 33.8% (inactive).

`CC(C)[C@@H]1NC(=O)[C@]2(C)CSC(=N2)c2csc(n2)CNC(=O)C[C@@H](/C=C/CCS)OC1=O`: the growth was 0.257% (active).

On to `O=C(CC1(O)C(=O)Nc2ccc(Cl)cc21)c1ccc(C(=O)NCC2CCC3(CC2)OOC2(CCCCC2)OO3)cc1` (stereo not given), for which the growth is 53.3% (inactive).

As to `c1ccc(Nc2nc(-c3ccccc3)c[se]2)cc1`, the growth is 81.4% (inactive).

Turning to `Fc1ccc2c(c1)c(-c1nc(-c3c[nH]c4ncccc34)cs1)cn2CCN1CCOCC1`, the growth was 49.2% (inactive).

Take `Fc1ccc(C2=CCNCC2)cc1`: the growth was 86.6% (inactive).

Turning to `CCN(CCO)C(Cc1ccccc1)c1ccccc1` (stereo not given), the growth is 101% (inactive).

As to `CN1C(=O)N[C@H]2[C@@H]3NC(=O)c4ccc(Br)n4[C@@H]3C[C@]21O`, the growth was -17.4% (active).
